The whole screen tested about 390,000 compounds, of which about 2,200 (0.56%) were called active. Another 3% or so got no clear call; they are omitted. The call rests on the fitted dose curve; in most records, active means well fitted inhibition curve with a large enough effect; inconclusive means small, poorly fitted or top-dose-only effect; inactive means no such curve, though single readings can be large or run the other way. The entries come from a sample that favours actives as a whole.
target: Chromobox protein homolog 1 (Homo sapiens) (UniProt P83916); experiment: HTS for Inhibitors of HP1-beta Chromodomain Interactions with Methylated Histone Tails; conditions: AlphaScreen HP1-beta / biotin-H3K9me3 peptide binding; series mostly up to 114 µM; further: nearly all actives have a fitted effect of over 70% in size
Sequence (P83916 whole entry, looked up): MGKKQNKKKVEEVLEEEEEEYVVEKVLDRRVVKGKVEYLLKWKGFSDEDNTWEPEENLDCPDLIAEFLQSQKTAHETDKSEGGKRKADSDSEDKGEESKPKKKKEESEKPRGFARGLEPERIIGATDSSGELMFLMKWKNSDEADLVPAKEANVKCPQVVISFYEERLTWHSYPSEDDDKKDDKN
Procedure, shortened: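 Compound inhibition of the preformed complex between 50 nM HP1-beta and 50 nM biotinylated H3K9me3 peptide was read by AlphaScreen. Buffer was PBS pH 7.4 with 0.01% Tween-20. Incubations ran 30 min at room temperature, with 10 ug/mL donor/acceptor beads.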
Potency means the concentration at half of the fitted maximal effect.

Potency, active:
COc1ccc2c(c1)C(=C(C#N)C#N)C(=O)N2CCc1ccccc1 39.8 µM
O=C(O)c1ccccc1N=N/C(=N/Nc1cc(S(=O)(=O)O)ccc1O)c1ccccc1 10 µM
CC(=O)Nc1ccc(S(=O)(=O)Nc2ccc(N3CCCCC3)cc2)cc1 20 µM
COc1ccc2c(c1)c(=Cc1ccc(N(C)C)cc1)c1cc(-c3ccccc3)[n+](C)n12 39.8 µM
O=S(=O)(Nc1ccc(O)c2ccccc12)c1ccc(OC(F)(F)F)cc1 44.7 µM
CN(C)c1ccc(CSc2ccccc2)cc1 39.8 µM

Potency, inactive:
CCOC(=O)c1cc(-c2ccc(OC)c(S(=O)(=O)Nc3ccc(OC)cc3OC)c2)on1
Cc1ccc(OCC(=O)Nc2ccc(Cl)c(-c3nc4ccccc4[nH]3)c2)cc1C
COc1ccccc1CN1CCC(CNC(=O)c2cnn(-c3cccc(Cl)c3)c2C2CCN(C(=O)OC(C)(C)C)CC2)CC1
Cc1ccc(Cl)cc1NC(=O)CSc1nccn1C
CCCN1CCC(=O)N(C(CSc2ccc(C)cc2)Cc2ccccc2)CC1 (stereo not given)
COc1cccc(NC(=O)N2CCN(C(=O)c3nsc4ccccc34)CC2)c1
CCOc1cccc(NC(=O)c2ccc(F)c(S(=O)(=O)N(CC)c3cccc(C)c3)c2)c1
COc1ccc(CNC(=O)CSCc2nc(-c3ccccc3F)oc2C)cc1
COc1ccc(N2CCN(S(=O)(=O)c3cc(Br)cnc3N)CC2)cc1
Cc1ccc(C(=O)COC(=O)CCCC(=O)NC2CCCCC2)cc1[N+](=O)[O-]
O=C(CN1CCN(c2cccc(Cl)c2)CC1)Nc1ccc(S(=O)(=O)N2CCOCC2)cc1
O=C(CN1CCCCCC1)Nc1ccc(Br)cc1Br
Cc1cccc(-n2ncc(C(=O)N3CCc4ccccc4C3)c2C2CCN(C(=O)OC(C)(C)C)CC2)c1
COc1ccccc1N1CCN(C(CNC(=O)C(=O)NCc2ccc(C)cc2)c2cccnc2)CC1 (stereo not given)
CC(C)C12CN3CC(C(C)C)(CN(C1)C3c1ccc(OCc3ccccc3)cc1)C2=O (stereo not given)
Cc1cc(C)c(/C=C/c2onc(C)c2S(=O)(=O)N2CCC(C(=O)Nc3ccc(Cl)cc3C)CC2)c(C)c1
CCCNc1ncnc2c1c(-c1ccccc1)cn2-c1ccc(OCC)cc1
COc1cccc(-c2n[nH]c3c2C(c2cccc(O)c2)N(C)C3=O)c1 (stereo not given)
CCc1nnc(SCC(=O)Nc2cc(OC)ccc2OC)nc1CC
O=S(=O)(Nc1ccc2nc(-c3cccc(Cl)c3)oc2c1)c1ccccc1
COc1ccc(Br)cc1C1C2C=CCC(C)C2C(=O)N1Cc1ccccc1 (stereo not given)
Cc1ccc(SCC(CC(C)C)N2CCN(CCc3ccccc3)CCC2=O)cc1 (stereo not given)
C=CCn1c(CCc2ccc(OC(C)C)cc2)n[nH]c1=S
CC1(C)CCc2cc(S(=O)(=O)N3CCN(c4nc(-c5cccs5)nc5ccccc45)CC3)ccc2O1
